The values below come from PubChem BioAssay (NCI).

Each structure is given as a SMILES string. About 83,000 compounds went through this panel and 20% of them were active in at least one assay; those are over-represented in the sample as a whole.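 Assay: single dose, 48 h. Readout: percent growth (0 = no net growth; negative = cell death). Active: <10.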 Calls of active or inactive are those of the source.

The assay deals with M14 melanoma. The experiment in a line: NCI-60 one-dose screen, 48 h (100 = growth as untreated, 0 = no growth, -100 = all killed). The note with it: 10 µM unless noted. The method, then:
Growth inhibition of the M14 human tumor cell line is measured as a screen for anti-cancer activity. Cells are grown in 96 well plates and exposed to the test compound for 48 hours. Compounds are tested at a single concentration, which is 10^-5 M for most compounds. The reported endpoint is percent growth (GI% or GIPRCNT), where numbers from 0 - 100% represent growth inhibition, and numbers from -100% - 0 represent cell death. For example, a value of 40 represents 60% growth inhibition. A value of 0 means no net growth occurred over the course of the experiment. A value of -40 indicates 40% of cells at the beginning of the experiment died by the end of the experiment. A value of -100 means all cells are dead at the end of the experiment.
NCI-60 Human Tumor Cell Lines Screen was performed using the standard one-dose NCI protocol, which is described in more detail at https://dtp.cancer.gov/discovery_development/nci-60/default.htm.
Compounds with GIPRCNT values below 10 were considered active. Activity score was based on GIPRCNT using the following formula: […]
Score is 0 for GIPRCNT values of 100 or above, 50 for GIPRCNT values of 0, and 100 for GIPRCNT values of -100.
As for `O=S(=O)(Cc1ccc(Cl)cc1Cl)c1ccc(Cl)cc1`, the growth is 9.79% (active).

For `NC(=O)N/N=C\c1ccc([N+](=O)[O-])o1`, the growth is 112% (inactive).

As for `CCCCCCCCN(CCCCCCCC)C(=O)CCl`, the growth is 104% (inactive). In the case of `Clc1cccc(CNc2c3ccccc3nc3ccccc23)c1` it was 35.5% (inactive); in that of `Cc1ccc(C(=O)CC(=O)C(F)(F)C(F)(F)C(F)(F)F)s1`, 103% (inactive).

With `COc1ccc2nc(-c3ccc(-c4noc(-c5ccc(Cl)cc5)n4)cc3)[nH]c2c1`, the growth was 42.9% (inactive). Turning to `CC1CCN(CCCCCOc2ccc3oc4ccc(Cl)cc4c(=O)c3c2)CC1`, the growth was -54% (active). In the case of `C/C(=N\Nc1ccc([N+](=O)[O-])cn1)c1ccc(N)cc1` it was 106% (inactive). In the case of `O=C(N/N=C/c1ccccc1O)c1ccncc1` it was 50.7% (inactive); in that of `Nc1ccc(C2=NNC(=O)Cc3cc4c(cc32)OCCO4)cc1Cl`, 16.8% (inactive); in that of `O=C(CCCCCCN1CC(=O)N2[C@@H](c3ccc(Cl)c(Cl)c3)c3[nH]c4ccccc4c3C[C@H]2C1=O)NO`, 50.6% (inactive). For the compound `CCOC(=O)C1=C(C(=O)OCC)N(c2cc(OC)c(OC)c(OC)c2)C(N)=C(C#N)C1c1cc(=O)[nH]c2ccccc12` (stereo not given), the growth was 105% (inactive). Regarding `O=C(Nc1cccc(N=Cc2c(O)ccc3ccccc23)c1)c1ccccc1`, the growth was 91.1% (inactive). The result for `NC(CCC(=O)NC(CS)C(=O)NCC(=O)O)C(=O)O` (stereo not given) reads 108% (inactive); that for `COc1cccc(C2C(C#N)=C(N)Oc3cc4c(cc32)OCO4)c1` (stereo not given), 0.938% (active). The result for `Clc1cc(Cl)cc(-c2cnc3nonc3n2)c1` reads 90.2% (inactive). Consider `FC(F)(F)c1cc(-c2nnc3n2N=C(Cl)CS3)cc(C(F)(F)F)c1`, for which the growth is 84.6% (inactive). On to `CCc1c(C)c2ccc(O)c(-c3cc(-c4ccccc4)c(C#N)c(=O)[nH]3)c2oc1=O`, for which the growth is 102% (inactive). The result for `Cn1cnc([N+](=O)[O-])c1S(=O)(=O)Oc1ccccc1` reads 53.1% (inactive); that for `COc1ccc(C(=O)OC2C(OC3C(O)COC(O[C@H]4C[C@H]5[C@@H]6CC=C7C[C@@H](O)CC[C@]7(C)[C@H]6CC[C@]5(C)[C@H]4[C@H](C)C(=O)CCC(C)C)C3OC(N)=O)OCC(O)C2O)cc1` (stereo not given in full), -78.6% (active).

As for `CC(=O)N1N=C(C2C(=O)N(C)C(=O)N(C)C2=O)CC1c1ccccc1C(=O)O` (stereo not given), the growth was 96.7% (inactive). In the case of `COc1cc(C2CC(c3ccccc3)=NN2C=O)ccc1Oc1ccnc2cc(Cl)ccc12` (stereo not given) it was 54.9% (inactive); in that of `O=C1/C(=C/c2ccccc2)SC(=Nc2ccccc2)N1Nc1ccccc1`, -59.3% (active).

Take `O=c1c2cc(Cl)ccc2oc2ccc(OCCCCCN3CCCCC3)cc12`: the growth was -67.4% (active). In the case of `COc1ccc(-c2cc(C(=O)Nc3ccc(Br)cc3)nc3[nH]c(=O)sc23)cc1` it was 44.4% (inactive); in that of `CN(C)c1nc(-c2ccco2)n2nc(-c3ccc(Cl)cc3)cc2n1`, 87% (inactive); in that of `O=C1Nc2ccc(Cl)cc2/C1=C\c1c(-c2ccc(F)cc2)nc2ccccn12`, -9.52% (active). On to `CS(=O)(=O)c1ccc(C(=O)N/N=C/c2cccc3ccccc23)cc1`, for which the growth was 66.8% (inactive). The result for `Cc1cc(-c2ccc(N=Nc3c(S(=O)(=O)O)cc4cc(S(=O)(=O)O)cc(O)c4c3O)c(C)c2)ccc1N=Nc1c(S(=O)(=O)O)cc2cc(S(=O)(=O)O)cc(O)c2c1O` reads 103% (inactive). In the case of `Cc1cc(C#Cc2ccc(C(C)(C)C)cc2)ccc1-n1c(/C=C/c2c(Cl)cccc2Cl)nc2ccccc2c1=O` it was 106% (inactive); in that of `CC(C)[C@@]12C[C@@H](OC(=O)[C@H]3CO3)[C@@](C)(O1)[C@@H]1CC[C@@H](C)[C@H]1[C@@H]2OC(=O)/C=C/c1ccccc1`, 102% (inactive); in that of `C[N+](C)(C)CC(=O)N/N=C\c1ccco1`, 111% (inactive). For `COc1cc(OC)c(Cl)cc1N`, the growth is 115% (inactive). Consider `Cc1ccc(C(CN(C)C)C(=O)c2ccccc2)cc1` (stereo not given), for which the growth was 31.6% (inactive). The result for `CCN(CC)Cc1cc(Nc2ccnc3ccc(OC)cc23)ccc1O` reads 29.5% (inactive).

On to `CCCCOC(=O)c1cc(O)c(O)c(O)c1`, for which the growth is 84.1% (inactive). For `CN(C)CCNC(=O)n1cc(-c2ccncc2)c(-c2cc(O)cc(Cl)c2)n1`, the growth is 27.6% (inactive). The result for `O=C1Nc2ccc(Br)cc2/C1=N/c1nc(-c2ccccc2)cs1` reads 87.5% (inactive).

For `c1ccc2c(N=NSc3ncnc4nc[nH]c34)c3ccccc3nc2c1`, the growth is -25.4% (active). In the case of `N=c1nc(N2CCCCC2)cc(N)n1O` it was 123% (inactive).
